Compound activity (PubChem BioAssay)
HPGD block: HPGD (human) dehydrogenase inhibition; AID 894; P15428; actives 4.3% (n = 150,000); purified HPGD, NADH fluorescence kinetic, PGE2 substrate; Potency, µM, inactives show at the highest dose activity change, negative = inhibition, hits mostly inhibitors; also: potency is read from the fitted curve at half-maximal effect
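NADH formation kinetics: reaction with 30 uM PGE2 and 1 mM NAD+ (final), 20 nM enzyme, Tris-HCl pH 8 with Tween 20, after 15 min compound preincubation at room temperature. Fluorescence change, last versus first of five reads.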
ALDH1A1 block: inhibitors of human aldehyde dehydrogenase 1A1. Purified ALDH1A1, NADH fluorescence, propionaldehyde substrate. Potency, µM (series often up to 75.3 µM), for inactives: top-dose activity, negative = inhibition, most hits filed as inhibitors. actives 7.3% (n = 220,000). AID 1030;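 also: potency is read from the fitted curve at half-maximal effect; plate controls were no enzyme wells and a reference inhibitor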
Target sequence (P00352 whole entry, looked up): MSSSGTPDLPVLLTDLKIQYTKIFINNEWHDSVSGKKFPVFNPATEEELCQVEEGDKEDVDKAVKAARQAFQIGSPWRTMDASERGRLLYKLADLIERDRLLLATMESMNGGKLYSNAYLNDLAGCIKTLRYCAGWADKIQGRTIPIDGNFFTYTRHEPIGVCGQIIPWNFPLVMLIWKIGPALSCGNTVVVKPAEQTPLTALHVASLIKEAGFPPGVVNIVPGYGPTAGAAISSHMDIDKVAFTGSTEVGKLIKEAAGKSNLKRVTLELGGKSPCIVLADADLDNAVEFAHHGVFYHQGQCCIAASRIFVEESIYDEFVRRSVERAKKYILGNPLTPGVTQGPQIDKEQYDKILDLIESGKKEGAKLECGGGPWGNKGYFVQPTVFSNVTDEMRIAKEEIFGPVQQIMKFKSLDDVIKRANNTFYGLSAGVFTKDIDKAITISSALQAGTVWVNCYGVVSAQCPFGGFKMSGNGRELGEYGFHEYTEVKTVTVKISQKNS
LMNA splice mod: modulators of lamin A splicing | HeLa LMNA splicing GFP/RFP minigene ratio, 48 h | Potency, µM (doses to about 46.1 µM), for inactives: at the top dose ratio change, negative = inhibition, actives largely listed as inhibitors | actives 0.01% (n = 200,000); active = well fitted inhibition curve with a large enough effect in the signal ratio, with a control signal flat, not every such curve was filed as active; inconclusive = small, poorly fitted or top-dose-only effect, or effect the other way, or a change in a side signal; the % refers to the signal ratio; also: potency is read from the fitted curve at half-maximal effect
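S3 HeLa cells stably expressing lamin A-EGFP splicing minigene plus DsRed2, 600 cells/well, 48 h compound exposure at 37C. Laser-scanning cytometry; analysed as GFP (500-530 nm)/RFP (575-640 nm) total intensity ratio; 0.5% DMSO vehicle.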
PNC inhibitor: inhibitors of perinucleolar compartment assembly | PC3M PTB-GFP, PNC prevalence imaging, 16 h; stronger effect = lower value | activity change (PNC), negative = inhibition, % at 10 µM | actives 3.1% (n = 140,000) | AID 2417;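 active = readout at or below -70, meaning at least 70% loss of cells showing the perinucleolar compartment, a nuclear body marking cancer cells; inconclusive = readout between -30 and a set limit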;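 also: plate controls were DMSO wells for no effect and camptothecin positive control wells for full effect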
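PC3M cells stably expressing PTB-GFP, 750–1000 cells/well, treated 16 h at 37 °C with compound (23 nl of library stock), in duplicate. After paraformaldehyde fixation and Hoechst stain, imaged at 20x; PNC prevalence scored by image analysis.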
Luc counter: Kinase-Glo luciferase inhibition (counter-screen); Kinase-Glo luciferase, ATP luminescence, 8 min; AID 1379; actives 0.28% (n = 200,000); Potency, µM (top dose mostly 38.3 µM), for inactives: top-dose activity change, negative = inhibition, hits mostly inhibitors; Q27757; active = well fitted inhibition curve with a large enough effect; inconclusive = small, poorly fitted or top-dose-only effect; also: potency is read from the fitted curve at half-maximal effect; nearly all actives have a fitted effect of over 60% in size
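Luminescence was the read-out, taken after 8-minute incubation at ambient temperature. Luciferase turned over luciferin with 10 uM ATP in imidazole pH 7.2 buffer containing KCl, MgCl2, Tween 20 and BSA.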
Starred values were filed as active, the others as inactive; ? = inconclusive; . = no result shown; ! = a repeat was not active; [ ] = remark or other dose. The list is not random: actives were taken first. Their share in the collection is about 10%. Unless noted, calls follow the shape of the dose curve; as a rule, active = well fitted inhibition curve with a large enough effect (not every such curve was filed as active); inconclusive = small, poorly fitted or top-dose-only effect, or another doubt; inactive = no such curve, though single readings can be large or run the other way. Unless noted, % is scaled to controls: 0 for no effect and ±100 for the full control effect.

SMILES	HPGD block	ALDH1A1 block	LMNA splice mod	PNC inhibitor	Luc counter
COc1ccc(C(=O)/C=C/C(=O)N(Cc2ccccc2)C(C(=O)NC2CCCCC2)c2ccncc2)c(O)c1 (centres undefined)	-2%	8%	?	-86*	1%
CCOc1ccc(NCc2cc3c(C(C)(C)C)nn(-c4ccccc4)c3[nH]c2=O)cc1	-18%	?	9%	14	-1%
COc1ccc2c(c1)-c1nc(/N=C/c3ccc(O)cc3)sc1CC2	-26%	4.5µM*	-5%	35	2%
CN1C(=O)OC2(C)CCc3ccccc3C12C (centres undefined)	.	32µM*	-1%	?	.
O=C1/C(=C/N(C(=O)c2ccco2)c2ccc(Br)cc2)Sc2ccccc21	32µM*	?	-1%	172	-20%
COc1ccc(N/C=C(/C(C)=O)c2ccccc2)cc1	22µM*	10µM*	-10%	?	-1%
CCCC[C@@H](C=O)NC(=O)[C@H](CC(C)C)NC(=O)OCc1ccccc1	.	-15%	.	.	.
Cc1cccc2cc(C(c3nnnn3CC3CCCO3)N3CCc4ccccc4C3)c(=O)[nH]c12 (centres undefined)	-24%	13µM*	1%	22	2%
Cn1c(=O)c2c(nc(Sc3ncccn3)n2Cc2ccccc2Cl)n(C)c1=O	-6%	?	-11%	?	0%
O=C(COc1ccccc1)NCC(=O)N/N=C/c1cccs1	-18%	22µM*	3%	-7	1%
CCc1cccc(C)c1NC(=O)CSc1nnc(CCCOc2ccc(Cl)cc2Cl)n1C	-6%	11%	?	-113*	0%
O=C1C=CC(=O)N1CCCCCCN1C(=O)C=CC1=O	2.2µM*	0.22µM*	?	?	1%
CCOc1ccccc1NC(=O)CSc1nnnn1Cc1ccccc1	-12%	1%	-4%	-82*	-1%
O=C(Nc1ccc(Cc2ccncc2)cc1)C1CCC(N2C(=O)C3C4C=CC(C5CC45)C3C2=O)CC1 (centres undefined)	-8%	?	?	-16	-4%
Cn1nnnc1SCCCNCc1ccc(-c2cccc(Cl)c2)o1	.	.	-10%[46 µM]	.	.
O=C(NCc1ccccc1)C1CCN(S(=O)(=O)N2CCCCCC2)CC1	-4%	?	-11%	?	2%
COc1ccc(C(C)=O)cc1COc1ccccc1[N+](=O)[O-]	.	3.2µM*	?	.	3%
COc1ccc(NC(=O)COC(=O)Cc2ccccc2[N+](=O)[O-])cc1OC	.	14µM*	.	.	3%
CCc1cc[n+](C2=C([O-])c3ccccc3C(=O)/C2=N\S(=O)(=O)c2cccs2)cc1	-10%	?	?	?	0%
CNc1cccc2c1C(=O)c1ccccc1C2=O	-3%	-3%	-9%	-10	-9%
CC(=O)OC1CC[C@]2(C)C(CC[C@@]3(C)C2C(=O)C=C2C4C(C)C(C)CC[C@@]4(C(=O)O)CCC23C)C1(C)C (some centres undefined)	0%	10%	?	.	-2%
CC1CCN(c2c(NCc3ccc(C(=O)NCCc4ccc(Cl)cc4)cc3)c(=O)c2=O)CC1	?	6%	12%	2	1%
COc1ccc(/C=c2\sc3nc(=O)c(C)nn3c2=O)c(OC)c1	.	22µM*	-15%[46 µM]	.	2%
Fc1ccc(N2CCN(c3nc(-c4ccco4)cc(C(F)(F)F)n3)CC2)cc1	-17%	5%	-13%	23	-3%
Cc1cc(C(C)(C)C)cc(S(=O)(=O)NCC(=O)O)c1C	0%	8.9µM*	-6%	-2	6%
SMILES	HPGD block	ALDH1A1 block	LMNA splice mod	PNC inhibitor	Luc counter
CCOc1ccc(NC(=O)c2cc(S(=O)(=O)N3CCCCCC3)cn2C)cc1	.	.	13%[46 µM]	.	.
COC(=O)[C@@]1(Cc2ccc(OC)cc2)[C@H]2c3cc(C(=O)N(C)C)n(CCc4c[nH]c5ccc(O)cc45)c3C[C@H]2CN1C(=O)c1ccccc1	-5%	-10%	.	.	-1%
Cn1c(=O)c(-c2cc(F)cc(F)c2)nc2cnc(Nc3ccccc3)nc21	.	25%	-13%	.	.
Cc1ccc(C)c(OCC(=O)Nc2ccc(N3CCOCC3)cc2)c1	.	9%	?	.	-3%
O=C(O)CC/C(=C\c1ccc(N2CCOCC2)c([N+](=O)[O-])c1)c1nc2ccccc2s1	.	6.3µM*	-30%[46 µM]	.	-1%
O=C(CN1CCC(c2nc3ccccc3s2)CC1)N1CCCCC1	.	?	.	.	2%
S=c1[nH]nc(CSc2nc3ccccc3s2)n1C1CCCCC1	7.1µM*	3.2µM*	?	21	-5%
O=C(NCC1CCCO1)c1ccc(COCC(F)(F)C(F)F)cc1 (centres undefined)	14µM*	-1%	8%	52	4%
N#C[C@@H]1[C@@H]2C(=O)N(c3ccc4c(c3)OCCO4)C(=O)[C@@H]2C2c3ccccc3C=CN21 (some centres undefined)	?	?	-5%	-100*	0%
COc1ccc(-c2nc(C)c(CCNC(=O)c3cccc(C)c3)s2)cc1OC	.	.	-3%[46 µM]	.	.
Cc1cc(NC(=O)c2ccccc2[N+](=O)[O-])ccc1Br	.	-8%	3%[46 µM]	.	2%
Cc1cc(=O)[nH]c2nnc(SCC(=O)Nc3ccc(OC(F)(F)F)cc3)n12	.	.	14%[46 µM]	.	.
CC(=O)N1CCN(c2ccc(NCc3ccc(C)cc3)cc2)CC1	0%	?	?	?	-7%
COc1cccc(Cn2c(=O)c(-c3cccc(C#N)c3)nc3cnc(Nc4ccccc4)nc32)c1	-14%	-7%	.	.	-2%
Cc1cc(=O)c2c(O)cc(O)c(C)c2o1	-18%	0%	.	.	-7%
COc1cccc(Oc2cn[nH]c2-c2ccc(OC)cc2O)c1	-25%	-10%	?	-17	-1%
COc1ccc(N=C2O/C(=C/c3sc(=S)n(CC4CCCO4)c3O)N=C2C#N)cc1 (centres undefined)	.	1.1µM*	.	.	.
COc1cc(OC)c(C#N)c(S(=O)Cc2ccccc2)c1 (centres undefined)	-4%	14µM*	16%	32	-3%
C=CCN1C(=O)C2C3C=CC(C2C1=O)C1C2C(=O)N(CC=C)C(=O)C2C31 (centres undefined)	.	0.71µM*	.	.	2%
O=C(Nc1ccccc1)N1N=C(c2cccs2)CC1c1cccs1 (centres undefined)	?	?	?	-102*	-1%
CC1CCN(c2c(NCc3ccc(C(=O)N4CCN(C5CCCCC5)CC4)cc3)c(=O)c2=O)CC1	?	2%	3%	38	-1%
COc1ccc(N/N=C(\C=N\O)C(=O)c2ccc(OC)cc2)cc1	-25%	?	?	-112*	-2%
Cc1sc(NC(=O)CSc2nnnn2C2CCCCC2)c(C#N)c1C	.	?	6%	2	.
O=C(c1ccc2snnc2c1)N1CCCCC1	16µM*	-6%	1%	-100*	6%
